Calls of active or inactive are those of the source.

Results on 5 compounds are retold here after PubChem BioAssay.

The nature of experiment [1]: small molecules captured by biotinylated probe aFSTL3 – biochemical, small-molecule microarray, fluorescence 635/667, stem cell growth factor project, primary screen (AID 1064).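 Also: measures binding of the biotinylated anti-FSTL3 antibody to printed compounds.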 The conditions noted are these: higher = more signal.
A short description of experiment [2]: binders from COS7 lysate, DM2A8 probe, primary screen, torsin A project, cell lysate, small-molecule microarray, fluorescence 635/667 (AID 1065). The conditions noted are these: higher = more signal, COS7 lysate expressing mutant human TOR1A.
Experiment [3] is described as follows: small molecules captured by biotinylated probe aFGF2 – biochemical, small-molecule microarray, fluorescence 635/667, stem cell growth factor project, primary screen (AID 1067).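 Also: measures binding of biotinylated aFGF2 protein to printed compounds on slides; z-score merges feature fluorescence and signal-to-noise across triplicate slides.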 The conditions noted are these: higher = more signal.
Experiment [4] can be described thus: small molecules captured by biotinylated probe aFGF10 – biochemical, small-molecule microarray, fluorescence 635/667, stem cell growth factor project, primary screen (AID 1071).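 Also: score merges 667 nm spot intensity and signal to noise from triplicate slides.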 The conditions noted are these: higher = more signal.
The target in experiment [5] is Neurogenic locus notch homolog protein 2 (Homo sapiens) (UniProt Q04721). In words: small molecules binding Notch2 protein – biochemical, small-molecule microarray, 635 nm fluorescence, stem cell growth factors, primary screen (AID 1073). The conditions noted are these: higher = more signal.
Sequence of Neurogenic locus notch homolog protein 2 (Homo sapiens) (Q04721 whole entry, looked up, canonical isoform): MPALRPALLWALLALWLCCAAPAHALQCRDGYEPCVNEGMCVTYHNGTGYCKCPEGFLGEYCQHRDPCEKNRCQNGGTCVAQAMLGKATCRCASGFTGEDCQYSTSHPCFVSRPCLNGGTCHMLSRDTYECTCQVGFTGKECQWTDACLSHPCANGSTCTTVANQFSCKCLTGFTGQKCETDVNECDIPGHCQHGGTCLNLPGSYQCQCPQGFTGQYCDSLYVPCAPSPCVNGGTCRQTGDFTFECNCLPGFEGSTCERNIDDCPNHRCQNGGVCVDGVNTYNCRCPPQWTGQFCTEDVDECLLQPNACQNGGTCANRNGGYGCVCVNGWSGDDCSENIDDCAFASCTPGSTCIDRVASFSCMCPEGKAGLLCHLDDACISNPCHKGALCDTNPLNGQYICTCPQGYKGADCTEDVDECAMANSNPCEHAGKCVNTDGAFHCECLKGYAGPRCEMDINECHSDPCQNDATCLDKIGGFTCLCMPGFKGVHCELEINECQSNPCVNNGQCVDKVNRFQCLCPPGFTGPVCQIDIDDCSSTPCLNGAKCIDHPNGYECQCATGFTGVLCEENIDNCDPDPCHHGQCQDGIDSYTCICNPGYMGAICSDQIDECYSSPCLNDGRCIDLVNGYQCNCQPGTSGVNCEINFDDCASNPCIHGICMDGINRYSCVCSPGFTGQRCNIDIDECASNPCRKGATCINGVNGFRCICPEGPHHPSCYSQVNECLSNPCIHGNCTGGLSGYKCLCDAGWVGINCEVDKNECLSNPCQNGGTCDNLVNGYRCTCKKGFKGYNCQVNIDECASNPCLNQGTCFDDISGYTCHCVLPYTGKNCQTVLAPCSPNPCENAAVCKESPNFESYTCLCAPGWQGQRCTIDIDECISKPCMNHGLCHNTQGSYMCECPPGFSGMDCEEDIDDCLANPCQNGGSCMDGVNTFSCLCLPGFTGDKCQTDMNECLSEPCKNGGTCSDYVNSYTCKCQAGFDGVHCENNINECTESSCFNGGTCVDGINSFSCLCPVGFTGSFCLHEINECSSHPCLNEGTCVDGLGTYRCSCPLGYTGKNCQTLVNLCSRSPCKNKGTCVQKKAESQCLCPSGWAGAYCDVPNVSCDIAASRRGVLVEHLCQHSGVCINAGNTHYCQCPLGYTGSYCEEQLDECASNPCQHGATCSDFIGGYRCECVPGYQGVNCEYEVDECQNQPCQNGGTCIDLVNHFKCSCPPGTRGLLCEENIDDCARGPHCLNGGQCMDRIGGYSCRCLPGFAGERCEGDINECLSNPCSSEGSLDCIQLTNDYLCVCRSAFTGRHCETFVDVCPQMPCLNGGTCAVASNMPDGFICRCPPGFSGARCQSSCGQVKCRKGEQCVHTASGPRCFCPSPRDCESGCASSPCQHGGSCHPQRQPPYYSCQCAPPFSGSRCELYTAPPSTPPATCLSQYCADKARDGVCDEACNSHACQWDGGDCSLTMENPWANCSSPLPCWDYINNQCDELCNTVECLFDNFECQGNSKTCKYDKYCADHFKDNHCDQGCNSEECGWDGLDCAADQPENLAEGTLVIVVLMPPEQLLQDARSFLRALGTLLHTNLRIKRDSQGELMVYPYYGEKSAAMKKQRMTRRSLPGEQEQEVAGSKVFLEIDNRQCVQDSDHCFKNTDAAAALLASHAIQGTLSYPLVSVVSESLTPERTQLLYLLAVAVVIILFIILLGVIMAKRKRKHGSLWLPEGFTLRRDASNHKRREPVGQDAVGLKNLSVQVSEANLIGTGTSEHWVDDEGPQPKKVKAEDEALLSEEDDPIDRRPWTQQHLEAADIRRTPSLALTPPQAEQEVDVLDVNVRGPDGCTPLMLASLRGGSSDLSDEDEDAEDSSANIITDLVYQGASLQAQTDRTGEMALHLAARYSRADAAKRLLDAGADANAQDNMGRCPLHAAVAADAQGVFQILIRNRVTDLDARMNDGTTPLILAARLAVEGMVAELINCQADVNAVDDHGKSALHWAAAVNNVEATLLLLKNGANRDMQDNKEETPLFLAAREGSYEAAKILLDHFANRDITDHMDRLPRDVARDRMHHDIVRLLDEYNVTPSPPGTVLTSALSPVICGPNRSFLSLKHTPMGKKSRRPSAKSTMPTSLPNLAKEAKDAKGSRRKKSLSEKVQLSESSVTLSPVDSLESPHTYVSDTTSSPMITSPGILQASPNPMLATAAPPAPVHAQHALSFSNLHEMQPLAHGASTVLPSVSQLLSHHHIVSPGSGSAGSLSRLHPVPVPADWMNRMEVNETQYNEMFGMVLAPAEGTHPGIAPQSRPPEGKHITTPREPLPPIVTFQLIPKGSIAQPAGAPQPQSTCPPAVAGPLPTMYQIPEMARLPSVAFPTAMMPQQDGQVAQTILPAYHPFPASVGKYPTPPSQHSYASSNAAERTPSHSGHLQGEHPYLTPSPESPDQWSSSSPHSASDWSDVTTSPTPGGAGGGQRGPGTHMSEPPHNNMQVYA
For experiment [6], the target named is Pro-neuregulin-1, membrane-bound isoform (Homo sapiens) (UniProt Q02297). The experiment is described as follows: small molecules binding neuregulin-1 protein – biochemical, small-molecule microarray, fluorescence 635/667, psychiatric disease protein project, primary screen (AID 1075).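 Also: score combines 667 nm spot fluorescence with signal to noise.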 The conditions noted are these: NRG1 binding, 635 nm fluorescence, higher = more signal.
Sequence of Pro-neuregulin-1, membrane-bound isoform (Homo sapiens) (Q02297 whole entry, looked up, canonical isoform): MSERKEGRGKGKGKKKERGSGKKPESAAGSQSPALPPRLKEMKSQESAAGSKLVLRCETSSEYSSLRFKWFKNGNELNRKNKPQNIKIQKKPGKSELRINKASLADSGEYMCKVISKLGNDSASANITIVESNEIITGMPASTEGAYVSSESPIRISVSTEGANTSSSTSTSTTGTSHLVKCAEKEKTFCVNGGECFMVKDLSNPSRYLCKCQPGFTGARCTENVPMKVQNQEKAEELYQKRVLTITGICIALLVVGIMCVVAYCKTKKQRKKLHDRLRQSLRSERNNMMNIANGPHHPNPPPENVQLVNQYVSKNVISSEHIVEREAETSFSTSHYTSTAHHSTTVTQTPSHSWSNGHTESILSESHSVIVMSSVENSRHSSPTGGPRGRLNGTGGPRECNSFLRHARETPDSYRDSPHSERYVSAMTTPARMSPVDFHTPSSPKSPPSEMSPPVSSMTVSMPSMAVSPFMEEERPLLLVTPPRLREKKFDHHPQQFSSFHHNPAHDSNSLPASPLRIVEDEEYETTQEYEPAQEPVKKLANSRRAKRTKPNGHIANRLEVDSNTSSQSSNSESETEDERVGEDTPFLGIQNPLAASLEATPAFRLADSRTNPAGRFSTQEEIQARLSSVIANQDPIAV

Experiment [7] deals with Neuregulin-1 EGF-like domain. The experiment is described as follows: small molecules binding NRG1 EGF domain – biochemical, small-molecule microarray, 635 nm fluorescence, primary screen (AID 1081).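 Also: binding of the protein to compounds printed on small-molecule microarray slides.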 The conditions noted are these: higher = more signal.
Experiment [8] in a line: FRG1 expression reporter modulators in myotubes – cell-based, C2C12 myotubes, firefly/Renilla luciferase, luminescence, FRG1 inhibition for FSHD, primary screen (AID 1084). The conditions noted are these: FRG1 promoter luciferase, higher = more signal, called active from +8 up or from −8 down.
The nature of experiment [9]: small molecules captured by biotinylated probe aFST – biochemical, small-molecule microarray, fluorescence 635/667, stem cell growth factor project, primary screen (AID 1086).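 Also: score merges 667 nm fluorescence with signal-to-noise of each printed compound spot.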 The conditions noted are these: higher = more signal.
A short description of experiment [10]: binders of probe aHhip on microarray, primary screen, stem cell growth factor project, biochemical, small-molecule microarray, fluorescence 635/667 (AID 1087).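 Also: score merges spot fluorescence at 667nm with spot signal to noise ratio.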 The conditions noted are these: higher = more signal.
The test system of experiment [11] is PRMT1 (protein arginine N-methyltransferase 1). In words: small molecules binding arginine methyltransferase PRMT1 – biochemical, small-molecule microarray, 635 nm fluorescence, primary screen (AID 1088).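 Also: binding of Prmt1 protein to compounds spotted on small-molecule microarray slides.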 The conditions noted are these: higher = more signal.
A short description of experiment [12]: growth effects on S. cerevisiae YJM789 – YJM789 clinical isolate, OD600, 24 h, basal, primary screen (AID 1089).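 Also: growth of clinical yeast isolate S. cerevisiae YJM 789 seeded 1000 cells per well; test concentration not given here.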 The conditions noted are these: higher = more signal, called active from +8 up or from −8 down.
A short description of experiment [13]: S. pombe growth modifiers, basal conditions – strain 972, OD600, 24 h, no modulator, primary screen (AID 1090).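 Also: basal condition with compound alone and no growth modifier present; test concentration not given here.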 The conditions noted are these: S. pombe 972 growth, higher = more signal, called active from +8 up or from −8 down.
Experiment [14] in a line: budding yeast growth modifiers under rapamycin – strain BY4716, OD600, 96 h, primary screen (AID 1091). Also: test concentration not given here. The conditions noted are these: S. cerevisiae BY4716 + rapamycin, higher = more signal, called active from +8 up or from −8 down.
Experiment [15] has as its target Torsin-1A-interacting protein 2 (Homo sapiens) (UniProt Q8NFQ8). The experiment is described as follows: small molecules binding lysate-expressed LULL1 – cell lysate, human LULL1 lysate, 635/667 nm fluorescence, primary screen (AID 1092).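 Also: probe is lysate of COS7 cells overexpressing human LULL1; score merges per-feature 667 nm fluorescence with signal-to-noise.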 The conditions noted are these: small-molecule microarray, hLULL1 lysate binding, 635 nm fluorescence; higher = more signal.
Experiment [16] can be described thus: optical density change of DRC41 E. coli – strain DRC41, OD650, 24 h, E. coli filamentation project, primary screen (AID 1093).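 Also: MC1000 strain lacking acrAB efflux and sulA so SOS filamentation is blocked; test concentration not given here.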 The conditions noted are these: E. coli DRC41 growth, higher = more signal, called active from +8 up or from −8 down.
A short description of experiment [17]: probe aLefty2 binding to arrayed compounds – biochemical, biotinylated probe, 635/667 nm fluorescence, primary screen (AID 1094).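 Also: score merges spot fluorescence near 667 nm with spot signal-to-noise ratio.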 The conditions noted are these: small-molecule microarray, higher = more signal.
For experiment [18], the system named is Noggin (protein binding on small-molecule microarray). The experiment is described as follows: small molecules binding Noggin protein – biochemical, 635/667 nm fluorescence, primary screen (AID 1095).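 Also: score merges 667 nm feature fluorescence with signal to noise over triplicate slides.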 The conditions noted are these: 635 nm fluorescence, higher = more signal.
For experiment [19], the target named is Neurogenic locus notch homolog protein 3 (Homo sapiens) (UniProt Q9UM47). The experiment is described as follows: small molecules binding NOTCH3 protein – biochemical, 635/667 nm fluorescence, primary screen (AID 1096). The conditions noted are these: small-molecule microarray, 635 nm fluorescence, higher = more signal.
Experiment [20] in a line: probe aEGFR binding to arrayed compounds – biochemical, biotinylated probe, 635/667 nm fluorescence, primary screen (AID 1097).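 Also: probe is a biotinylated anti-EGFR antibody binding compounds printed on slides; score combines fluorescence near 667 nm and signal to noise of each spot.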 The conditions noted are these: small-molecule microarray, higher = more signal.

Sequence of Torsin-1A-interacting protein 2 (Homo sapiens) (Q8NFQ8 whole entry, looked up): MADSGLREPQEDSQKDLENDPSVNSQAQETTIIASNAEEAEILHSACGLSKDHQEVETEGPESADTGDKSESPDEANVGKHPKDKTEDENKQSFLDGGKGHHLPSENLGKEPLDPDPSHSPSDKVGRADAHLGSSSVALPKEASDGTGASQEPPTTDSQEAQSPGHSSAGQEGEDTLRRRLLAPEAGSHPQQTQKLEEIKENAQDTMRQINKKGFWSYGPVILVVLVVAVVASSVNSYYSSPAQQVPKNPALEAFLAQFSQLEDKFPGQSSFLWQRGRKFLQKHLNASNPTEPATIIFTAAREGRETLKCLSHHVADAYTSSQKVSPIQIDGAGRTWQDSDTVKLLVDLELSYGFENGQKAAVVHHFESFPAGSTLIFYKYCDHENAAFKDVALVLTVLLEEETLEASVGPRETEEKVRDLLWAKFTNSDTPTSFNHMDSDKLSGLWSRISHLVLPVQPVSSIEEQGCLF

For the compound `CN1C(=O)C2C=CC(C(O)c3cc(C(F)(F)F)cc(C(F)(F)F)c3)N(N3CCCCC3)C2C1=O` (stereo not given), the composite z-score in experiment [1] was 0.104; in experiment [2] it was -0.392; in experiment [3] it was 0.0173; in experiment [4], 0.395; in [5] it was 1.41; in experiment [6] it was 0.416. The composite z-score in experiment [7] was 0.892; in [9], 0.498; in [10], -0.335; in experiment [11] it was 1.34; in [15] it was 2.65; in experiment [17], 0.254. Moreover, the figures for the composite z-score in [18], in experiment [19] and in experiment [20] were -0.297, 0.688 and 0.153, respectively. Moreover, the z-score is 0.215 (inactive) in experiment [8]; 1.69 (inactive) in experiment [12]; 0.763 (inactive) in experiment [13]; 1.63 (inactive) in [14]; -0.627 (inactive) in experiment [16].

Take `CC(C)(C)OC(=O)CC[C@]1(C(=O)NCC(O)CO)COC(c2ccc(OCCCO)cc2)=N1` (stereo not given in full): the composite z-score in experiment [1] was 0.139; in experiment [2] it was -0.382; in experiment [3], -0.0551; in experiment [4], -0.0211; in experiment [5] it was 1.13; in [6], 1.97. Moreover, the composite z-score in experiment [7] was 1.21; in [9], 1.24; in experiment [10] it was -0.0645; in experiment [11], 0.281; in experiment [15], 3.71; in experiment [17], -0.12. The composite z-score in [18] is -0.579; in experiment [19], -0.0234; in [20] it was 0.0287. Further, the z-score was 0.555 (inactive) in [8]; 0.65 (inactive) in experiment [12]; 1 (inactive) in experiment [13]; 0.977 (inactive) in experiment [14]; -0.0576 (inactive) in experiment [16].

With `[N-]=[N+]=NCc1ccccc1[C@H]1OC(c2ccc(OCCCO)cc2)=N[C@@]1(Cc1ccccc1)C(=O)NCc1ccccc1`, the composite z-score in experiment [1] is -0.0101; in [2] it was 0.742; in experiment [3] it was -0.0184; in experiment [4], 1.27; in [5], 1.24; in experiment [6] it was 2.05. Further, the composite z-score was 0.921 in [7]; 0.513 in [9]; -0.331 in experiment [10]; 1.48 in experiment [11]; 2.86 in experiment [15]; 0.151 in experiment [17]. For the same compound, the composite z-score in experiment [18] worked out at 0.177; in experiment [19], 1.12; in experiment [20], 0.411. Further, the z-score in experiment [8] was -1.5 (inactive); in experiment [12], -1.9 (inactive); in [13] it was -0.0354 (inactive); in [14], 6.58 (inactive); in experiment [16], 0.84 (inactive).

On to `CN1C(=O)C2C=CC(C(O)c3cccs3)N(Nc3ccccc3)C2C1=O` (stereo not given), for which the composite z-score in [1] is 0.0812; in experiment [2], 0.552; in [3], -0.0628; in experiment [4], 0.415; in experiment [5], 0.94; in experiment [6], 1.22. For the same compound, the composite z-score in [7] turned out to be 1.4; in [9], 0.388; in experiment [10] it was 0.261; in experiment [11] it was 0.881; in experiment [15], 3.24; in [17] it was 0.139. Further, the composite z-score in experiment [18] was 0.395; in experiment [19], 0.826; in experiment [20], -0.0111. Also, the z-score was -0.263 (inactive) in experiment [8]; 0.442 (inactive) in experiment [12]; 0.917 (inactive) in [13]; 0.662 (inactive) in experiment [14]; -1.32 (inactive) in experiment [16].

Consider `CO[C@H]1O[C@H](CO)[C@@H](OC(=O)Nc2ccc(Br)cc2)[C@H](OC(=O)c2cc3ccccc3[nH]2)[C@H]1OC(=O)c1cc2ccccc2[nH]1`, for which the composite z-score in experiment [1] is -0.31; in experiment [2], 1.05; in experiment [3] it was -0.11; in [4], 0.724; in experiment [5] it was 0.606; in [6], 0.844. For the same compound, the composite z-score in experiment [7] was 1.07; in experiment [9], 0.237; in experiment [10] it was -0.0253; in [11], 1.39; in experiment [15] it was 2.48; in experiment [17], 0.0166. Further, the composite z-score came out at 0.514 in experiment [18], 0.944 in [19] and 0.0686 in [20]. Further, the z-score in [8] is -0.483 (inactive); in experiment [12], -1.96 (inactive); in experiment [13], -1.59 (inactive); in experiment [14], -0.654 (inactive); in experiment [16], 2.05 (inactive).
